Reference: PubChem BioAssay (EPA / NIEHS)
Where “and” joins values, the source holds several entries; their conditions need not be identical. Equal values may be shown once. Results filed as inconclusive are left out. Some structures have more than one record in an assay (separate samples or runs), and their calls can disagree. Calls of active or inactive are those of the source. The calls were made as follows, unless noted: active = hit-call score of the fitted dose curve at least 0.9, where 1 is the maximum; inactive = score below 0.9.

Legend:
[1] = read-out: E-selectin (Homo sapiens) (UniProt P16581); assay: BSK_SAg_Eselectin: BioMAP Diversity Plus: SAg Assay for Eselectin Biomarker Activity (AID 2283091); conditions: primary human HUVEC with PBMC; actives raise or lower the signal
Summary of the method: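 Primary human endothelial cells and peripheral blood mononuclear cells were co-cultured and exposed to chemical for 24 hours. E-selectin levels were then quantified by ELISA, with bidirectional curve fitting normalised to DMSO controls.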

[2] = read-out: Monokine induced gamma interferon (MIG), CXCL9 (gene 4283); assay: BSK_SAg_MIG: BioMAP Diversity Plus: SAg Assay for Monokine induced gamma interferon (MIG) Biomarker Activity (AID 2283092); conditions: primary human HUVEC with PBMC; actives raise or lower the signal
Summary of the method: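 HUVEC plus human PBMC co-culture, chemicals dosed and MIG (CXCL9) quantified by ELISA at 24 h. Bidirectional curve fitting against DMSO as negative control and baseline, so both gain and loss of signal count as activity.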

[3] = BSK_SAg_PBMCCytotoxicity: PBMC Cytotoxicity Assessment in the BioMAP Diversity Plus: SAg Assay (AID 2283093); conditions: primary human HUVEC with PBMC;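 also: fitted both ways against DMSO so a hit may be loss or gain of signal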;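 as to AC50: PBMC superantigen activated with SEB plus TSST-1 one hour after compound addition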
Summary of the method: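 PBMC viability by Alamar Blue reduction, fluorescence read at 546/580 nm after 6 h dye exposure. Cells were dosed 1 h before SEB plus TSST-1 activation (20 ng/mL final each), then held 90 h; endothelial/PBMC human co-culture.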

[4] = read-out: Interleukin-8 (IL8), CXCL8 (gene 3576); assay: BSK_SAg_IL8: BioMAP Diversity Plus: SAg Assay for Interleukin-8 (IL8) Biomarker Activity (AID 2283094); conditions: primary human HUVEC with PBMC; actives raise or lower the signal
Summary of the method: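 Chemicals were dosed onto a human endothelial–PBMC co-culture, and IL-8 was quantified by ELISA after 24 h. Both increases and decreases were fitted relative to DMSO.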

[5] = BSK_SAg_Proliferation: Cell Proliferation Assessment in the BioMAP Diversity Plus: SAg Assay (AID 2283095); conditions: primary human HUVEC with PBMC;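 also: relative cell number as total protein by SRB absorbance in sub-confluent culture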
Summary of the method: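 Absorbance of sulforhodamine B at 560 nm reports total protein in a human vascular endothelial/PBMC co-culture after 96 h chemical exposure. Gain or loss of signal is fitted in both directions against DMSO.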

[6] = BSK_SAg_SRB: Viability Assessment in the BioMAP Diversity Plus: SAg Assay (AID 2283096); conditions: primary human HUVEC with PBMC;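 also: cells read one day after compound addition; hits may be either gain or loss of signal compared with DMSO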
Summary of the method: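 Compounds were added to a human vascular co-culture of umbilical vein endothelium and PBMC. After 24 h, parallel cultures were fixed with 10% TCA, stained with 0.1% sulforhodamine B and read at 560 nm. Gain or loss of signal was fitted relative to DMSO.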

[7] = biological target: human CYP19A1, CYP19A1 (gene 1588) (UniProt P11511); assay: NVS_ADME_hCYP19A1: NovaScreen (NVS) CYP450-related Enzyme Activity (ADME) Assay for human CYP19A1 (AID 2283098; active = hit-call score of the fitted dose curve at least 0.9, where 1 is the maximum;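 as to AC50: potency for inhibitors seen as loss of fluorescent enzyme signal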)
Sequence of human CYP19A1, CYP19A1 (gene 1588) (P11511 whole entry, looked up): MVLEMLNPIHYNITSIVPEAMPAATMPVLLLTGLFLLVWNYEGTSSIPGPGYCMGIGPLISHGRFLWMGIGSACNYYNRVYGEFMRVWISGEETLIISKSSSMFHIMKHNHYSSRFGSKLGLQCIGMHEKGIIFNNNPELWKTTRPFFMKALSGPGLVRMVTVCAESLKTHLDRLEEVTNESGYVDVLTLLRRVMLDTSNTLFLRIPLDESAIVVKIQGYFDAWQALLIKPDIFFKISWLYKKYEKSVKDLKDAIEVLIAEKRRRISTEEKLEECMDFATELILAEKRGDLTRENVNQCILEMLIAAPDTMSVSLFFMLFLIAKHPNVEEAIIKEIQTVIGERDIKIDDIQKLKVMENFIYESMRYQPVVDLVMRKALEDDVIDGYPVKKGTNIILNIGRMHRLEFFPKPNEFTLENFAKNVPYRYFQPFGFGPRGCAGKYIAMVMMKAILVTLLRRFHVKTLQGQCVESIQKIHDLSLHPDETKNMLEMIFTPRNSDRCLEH
Summary of the method: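 Fluorescence intensity read-out; activity taken as signal loss relative to acetonitrile vehicle. Extracted enzyme, specific substrate, no cells, 0.5 h exposure. Duplicate single-point screen at 10 uM, then concentration–response follow-up for actives.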

[8] = biological target: human CYP2A6, CYP2A6 (gene 1548) (UniProt P11509); assay: NVS_ADME_hCYP2A6: NovaScreen (NVS) CYP450-related Enzyme Activity (ADME) Assay for human CYP2A6 (AID 2283099; active = hit-call score of the fitted dose curve at least 0.9, where 1 is the maximum)
Sequence of human CYP2A6, CYP2A6 (gene 1548) (P11509 whole entry, looked up): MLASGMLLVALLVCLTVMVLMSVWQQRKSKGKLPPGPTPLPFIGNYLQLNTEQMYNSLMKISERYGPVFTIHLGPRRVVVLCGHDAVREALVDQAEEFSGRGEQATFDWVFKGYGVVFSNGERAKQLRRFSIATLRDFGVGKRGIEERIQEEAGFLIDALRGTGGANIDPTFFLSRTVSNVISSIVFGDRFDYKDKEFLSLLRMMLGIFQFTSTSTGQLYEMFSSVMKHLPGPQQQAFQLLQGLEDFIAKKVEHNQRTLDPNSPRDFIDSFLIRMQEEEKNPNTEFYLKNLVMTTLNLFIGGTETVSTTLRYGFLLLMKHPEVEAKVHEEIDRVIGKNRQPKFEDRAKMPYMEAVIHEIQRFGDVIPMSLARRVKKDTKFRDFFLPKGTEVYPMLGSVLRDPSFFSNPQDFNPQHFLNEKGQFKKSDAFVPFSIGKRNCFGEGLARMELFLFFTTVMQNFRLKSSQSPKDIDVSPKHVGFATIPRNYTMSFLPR
Experimental: (§1) NVS_ADME_hCYP2A6 is a biochemical, single-readout assay that uses extracted gene-proteins from insect cells in a cell-free assay. Measurements were taken 0.5 hour after chemical dosing in a 96-well plate.NVS_ADME_hCYP2A6 is one of one assay component(s) measured or calculated from the NVS_ADME_hCYP2A6 assay. It is designed to make measurements of enzyme activity, a form of enzyme reporter, as detected with fluorescence intensity signals by Fluorescence technology.Data from the assay component NVS_ADME_hCYP2A6 was analyzed into 1 assay endpoint. This assay endpoint, NVS_ADME_hCYP2A6, was analyzed in the positive analysis fitting direction relative to Acetonitrile as the negative control and baseline of activity. Using a type of enzyme reporter, loss-of-signal activity can be used to understand changes in the enzymatic activity as they relate to the gene CYP2A6. Furthermore, this assay endpoint can be referred to as a primary readout, because this assay has produced multiple assay endpoints where this one serves a enzymatic activity function. To generalize the intended target to other relatable targets, this assay endpoint is annotated to the cyp intended target family, where the subfamily is xenobiotic metabolism.
(§2) Binding assays used specific radioligands (tritiated, iodinated) with non-radioactive competitive displacement ligands in agonist or antagonist protocols (as indicated) and various reference compounds and inhibitors to titrate specific binding to receptors and transporters. Most enzyme assays (CYPs, kinases, phosphatases, proteases, HDACs) used recombinant protein and specific substrates (fluorescence mostly, some colorimetric and radioactive) and inhibitors, followed by a biochemical separation of substrate and product. All assays for the biochemical HTS were initially run in duplicate at a single concentration (10 uM for CYP450 assays and 25 uM for all others). Assay-chemical combinations meeting a pre-defined threshold (e.g., 30% inhibition and other criteria defined below) were then run in singleton concentration-response format with maximum concentration of 20 uM for CYPs and 50 uM for all others. Each assay was run with positive and negative controls, and concurrent controls on every plate. The follow-up (secondary) screen tested active chemical-pairs in concentration series, as well as a few additional assays not tested in the primary screen, some selected negative inactives, and several cases re-run in the concentration series for confirmatory purposes.

[9] = biological target: human CYP1A1, CYP1A1 (gene 1543) (UniProt P04798); assay: NVS_ADME_hCYP1A1: NovaScreen (NVS) CYP450-related Enzyme Activity (ADME) Assay for human CYP1A1 (AID 2283100; active = hit-call score of the fitted dose curve at least 0.9, where 1 is the maximum)
Sequence of human CYP1A1, CYP1A1 (gene 1543) (P04798 whole entry, looked up): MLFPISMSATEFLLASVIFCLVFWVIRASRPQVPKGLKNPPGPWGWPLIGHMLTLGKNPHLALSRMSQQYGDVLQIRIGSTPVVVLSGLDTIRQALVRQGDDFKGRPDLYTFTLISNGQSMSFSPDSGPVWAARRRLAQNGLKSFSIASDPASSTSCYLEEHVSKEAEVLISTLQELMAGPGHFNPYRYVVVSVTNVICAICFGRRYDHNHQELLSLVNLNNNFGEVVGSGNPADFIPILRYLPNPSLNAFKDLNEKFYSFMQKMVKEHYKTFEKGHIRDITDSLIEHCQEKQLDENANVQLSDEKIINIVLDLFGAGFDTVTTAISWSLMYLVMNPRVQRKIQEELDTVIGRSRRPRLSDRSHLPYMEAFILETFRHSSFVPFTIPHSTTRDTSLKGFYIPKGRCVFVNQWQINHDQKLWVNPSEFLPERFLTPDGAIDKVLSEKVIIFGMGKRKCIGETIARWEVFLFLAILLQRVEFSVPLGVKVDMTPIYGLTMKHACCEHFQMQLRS
Experimental: as §1, with “NVS_ADME_hCYP1A1” for “NVS_ADME_hCYP2A6”, “gene-proteins” for “gene-proteins from insect cells”, “1” for “0.5”, “plate.NVS_ADME_hCYP1A1” for “plate.NVS_ADME_hCYP2A6”, “NVS_ADME_hCYP1A1,” for “NVS_ADME_hCYP2A6,”, “CYP1A1.” for “CYP2A6.”
as §2

[10] = biological target: human CYP2B6, CYP2B6 (gene 1555) (UniProt P20813); assay: NVS_ADME_hCYP2B6: NovaScreen (NVS) CYP450-related Enzyme Activity (ADME) Assay for human CYP2B6 (AID 2283101; active = hit-call score of the fitted dose curve at least 0.9, where 1 is the maximum)
Sequence of human CYP2B6, CYP2B6 (gene 1555) (P20813 whole entry, looked up): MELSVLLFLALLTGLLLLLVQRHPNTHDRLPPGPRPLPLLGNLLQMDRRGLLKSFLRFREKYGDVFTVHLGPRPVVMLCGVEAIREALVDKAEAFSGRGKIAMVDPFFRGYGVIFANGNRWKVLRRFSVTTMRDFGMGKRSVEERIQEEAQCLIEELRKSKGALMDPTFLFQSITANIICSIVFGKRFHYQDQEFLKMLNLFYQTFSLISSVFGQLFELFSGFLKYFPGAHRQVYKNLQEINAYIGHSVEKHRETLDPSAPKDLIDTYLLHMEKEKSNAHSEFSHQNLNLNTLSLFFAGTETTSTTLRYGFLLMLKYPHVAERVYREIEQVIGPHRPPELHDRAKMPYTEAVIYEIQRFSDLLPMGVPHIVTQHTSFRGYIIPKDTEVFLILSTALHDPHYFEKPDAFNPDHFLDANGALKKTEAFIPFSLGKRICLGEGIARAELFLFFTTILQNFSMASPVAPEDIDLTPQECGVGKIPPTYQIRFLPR
Summary of the method: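 Recombinant human CYP2B6 with fluorogenic substrate, read by fluorescence intensity 1 h after dosing. Primary screen in duplicate at 10 uM, actives followed in concentration series; signal loss relative to acetonitrile control.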

Measured: AC50

Sequence of E-selectin (Homo sapiens) (P16581 whole entry, looked up): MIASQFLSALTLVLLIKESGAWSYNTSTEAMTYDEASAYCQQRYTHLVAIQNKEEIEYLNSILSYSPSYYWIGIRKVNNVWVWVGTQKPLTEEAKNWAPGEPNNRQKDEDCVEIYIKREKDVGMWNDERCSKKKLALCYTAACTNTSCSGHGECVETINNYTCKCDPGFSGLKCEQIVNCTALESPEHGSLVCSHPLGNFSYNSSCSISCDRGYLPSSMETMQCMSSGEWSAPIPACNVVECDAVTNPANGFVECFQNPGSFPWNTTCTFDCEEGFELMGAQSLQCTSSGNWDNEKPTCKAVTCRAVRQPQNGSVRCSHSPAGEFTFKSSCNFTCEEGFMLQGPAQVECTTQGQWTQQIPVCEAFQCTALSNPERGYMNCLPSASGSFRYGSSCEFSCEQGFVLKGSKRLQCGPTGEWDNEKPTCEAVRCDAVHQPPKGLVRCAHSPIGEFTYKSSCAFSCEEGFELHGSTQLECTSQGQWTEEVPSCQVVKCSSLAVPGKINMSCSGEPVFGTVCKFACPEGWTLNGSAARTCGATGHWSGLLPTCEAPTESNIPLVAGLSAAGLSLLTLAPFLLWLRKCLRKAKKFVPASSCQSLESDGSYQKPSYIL

CC1(c2ccc(Oc3ccccc3)cc2)OC(=O)N(Nc2ccccc2)C1=O (stereo not given)
inactive: [3]
active: [1] 15.6 µM | [2] 34.1 µM | [4] 11.8 µM | [5] 16.9 µM | [6] 30.3 µM

COC(=O)c1ccccc1S(=O)(=O)NC(=O)N(C)c1nc(C)nc(OC)n1
inactive: [1] | [2] | [3] | [4] | [5] | [6]

CCC(C)(C)C(=O)OC1=C(c2ccc(Cl)cc2Cl)C(=O)OC12CCCCC2
active: [1] 11.5 µM | [2] 21.3 µM | [3] 26.5 µM | [4] 4.73 µM | [5] 12.3 µM | [6] 32.8 µM

O=[N+]([O-])/N=C1\NCCN1Cc1ccc(Cl)nc1
inactive: [1] | [2] | [3] | [4] | [5] | [6] | [7]

CNC(=O)CSP(=S)(OC)OC
active: [8] 4.5 µM
inactive: [1] | [2] | [3] | [4] | [5] | [6] | [7]

O=[N+]([O-])c1c(Cl)c(Cl)c(Cl)c(Cl)c1Cl
inactive: [2] | [3] | [4] | [6] | [7] | [9]
active: [1] 20 µM | [5] 31.2 µM

N#Cc1c(Cl)c(Cl)c(Cl)c(C#N)c1Cl
active: [1] 0.959 µM | [2] 1.83 µM | [3] 1.4 µM | [4] 1.74 µM | [5] 0.197 µM | [6] 2.27 µM | [7] 0.192 µM
inactive: [8]

O=C1c2ccccc2C(=O)N1SC(Cl)(Cl)Cl
active: [5] 23.4 µM | [7] 1.01 µM
inactive: [1] | [2] | [3] | [4] | [6]

O=C(Nc1ccccc1)Nc1cnns1
active: [8] 5.8 µM
inactive: [1] | [2] | [3] | [4] | [5] | [6]

CCCN(CCC)c1c([N+](=O)[O-])cc(C(F)(F)F)cc1[N+](=O)[O-]
inactive: [2] | [7]
active: [1] 15.4 µM | [3] 15 µM | [4] 24.9 µM | [5] 24.4 µM | [6] 20 µM

COc1nn(CSP(=S)(OC)OC)c(=O)s1
inactive: [1] | [2] | [3] | [4] | [5] | [6]
active: [7] 1.23 µM | [8] 6.42 µM | [9] 5.47 µM | [10] 350 nM

C#CCN1C(=O)COc2cc(F)c(N3C(=O)C4=C(CCCC4)C3=O)cc21
active: [1] 16.3 µM | [10] 4200 nM
inactive: [2] | [3] | [4] | [5] | [6]

CC(C)(C)C(O)/C(=C\c1ccc(Cl)cc1Cl)n1cncn1 (stereo not given)
active: [1] 27.3 µM | [4] 32.2 µM | [5] 29.2 µM | [6] 29.9 µM | [7] 4.73 µM | [9] 0.705 µM | [10] 974 nM
inactive: [2] | [3]

Oc1ccc(Cl)cc1Cc1ccccc1
active: [1] 32.5 µM [middle of 5 runs] | [2] 36.8 µM [middle of 7 runs] | [3] 27.2 µM [middle of 7 runs] | [4] 31.7 µM [middle of 7 runs] | [6] 29.4 µM [middle of 7 runs] | [7] 3.11 µM and 2.49 µM | [10] 7.66 µM [middle of 6 runs]
inactive: [7] | [9]

CCOC1Oc2ccc(OS(C)(=O)=O)cc2C1(C)C (stereo not given)
inactive: [2] | [5] | [6]
active: [1] 23.5 µM | [3] 25.9 µM | [4] 10.1 µM | [10] 5430 nM

CCOCN(C(=O)CCl)c1c(C)cccc1CC
inactive: [2] | [3] | [4]
active: [1] 17.1 µM | [5] 27.1 µM | [6] 15.9 µM

COP(=S)(OC)Oc1ccc(SC)c(C)c1
inactive: [2] | [3] | [4] | [5] | [6]
active: [1] 33.6 µM | [10] 8760 nM

CCCN(CCOc1c(Cl)cc(Cl)cc1Cl)C(=O)n1ccnc1
active: [1] 20.6 µM | [2] 32.5 µM | [3] 20 µM | [4] 15.5 µM | [5] 30.4 µM | [7] 0.784 µM | [9] 0.453 µM | [10] 124 nM
inactive: [6]

COc1cc(OC)nc(NC(=O)NS(=O)(=O)c2cc(NC=O)ccc2C(=O)N(C)C)n1
inactive: [1] | [2] | [3] | [4] | [5] | [6]

COP(=S)(OC)Oc1ccc([N+](=O)[O-])cc1
active: [1] 30.9 µM | [3] 11.5 µM | [4] 20 µM | [5] 21.9 µM | [6] 21.7 µM | [8] 2.85 µM | [9] 6.61 µM | [10] 547 nM
inactive: [2] | [7]
